According to PubChem BioAssay AID1259415 (National Center for Advancing Translational Sciences (NCATS), 2018):
“And” between values parts separate entries of the source, which are not always exact repeats. Equal values may be shown once. The campaign covered roughly 410,000 compounds. About 18,000 (4.4%) were called active. Inconclusive results (about 7%) are left out. Cut-off read from the data, not from the text of the source: active = activity change below about -60%; inconclusive = no clear call, values can overlap the other calls; inactive = above about -39%. The full list was thinned out, with actives kept by preference.

assay: qHTS Assay for inhibitors of the human cytomegalovirus (HCMV); details: HFF cells, HCMV-luciferase reporter, 72 h; at 57.5 µM; hits give low values
In short: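 Inhibition of viral replication was scored as loss of reporter luminescence in HFFs infected with HCMV-luciferase (MOI 1 PFU/cell) for 72 h; compounds tested at 2 doses, normalized to buffer and Salinomycin controls.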
% is set by controls: 0 for no effect and ±100 for the full control effect.

| Compound | activity change, negative = inhibition |
| --- | --- |
| COc1ccc(NC(=O)c2ccc3oc(=O)c(S(=O)(=O)c4ccc(F)cc4)cc3c2)c(OC)c1 | 10.2% (inactive) |
| COc1ccc(NC(=O)C2Cc3c(-c4ccc(Cl)cc4)ccnc3O2)cc1 (configuration not stated) | -3.46% (inactive) |
| CSc1ncccc1C(=O)N1CCCC(CCC(=O)NCc2ccccc2F)C1 (configuration not stated) | -1.95% (inactive) |
| Cc1ccc(C(=O)NNC(=O)c2ccncc2)cc1S(=O)(=O)N1CCCCC1 | -15.8% (inactive) |
| O=C(/C=C/c1ccccc1)Oc1coc(CSc2ncccn2)cc1=O | 9.32% (inactive) |
| COc1cccc(NC(=O)CSC2=Nc3ccccc3C3=NC(CC(=O)NC4CCCCC4)C(=O)N23)c1 (configuration not stated) | 14% (inactive) |
| CC1=NN(Cc2ccccc2)C(=O)/C1=C/c1ccc(N(C)C)cc1 | -61.8% (active) |
| COc1cccc(-n2ccn(CC(=O)NCc3ccc(C)cc3)c(=O)c2=O)c1 | -17.1% (inactive) |
| CC(=O)Nc1ccc(C(=O)Nc2cccc(S(=O)(=O)NC3=NCCC3)c2)cc1 | -22.7% (inactive) |
| CS(=O)(=O)N(CC(=O)N/N=C/c1ccccn1)c1ccc(Oc2ccccc2)cc1 | -1.4% (inactive) |
| CCCS(=O)(=O)Nc1cccc(-c2cn3ccsc3n2)c1 | -0.309% (inactive) |
| CSc1nc2ccc(S(=O)(=O)N3CCc4ccccc43)cc2s1 | -81.9% (active) |
| CCc1ccccc1NC(=O)N1CCC2(CC1)Oc1ccccc1C(=O)N2Cc1ccccc1F | 6.91% (inactive) |
| CC(C)C(C)(C#N)NC(=O)CSc1nncn1-c1ccccc1 (configuration not stated) | -23% (inactive) |
| COc1cc2c(cc1OC)C(c1ccccc1Br)NC(=O)C2 (configuration not stated) | -67.4% (active) |
| Cc1cccc(C)c1NC(=O)CNC(=O)c1ccc(N2CCOCC2)c([N+](=O)[O-])c1 | 25.4% (inactive) |
| Cc1ccc(Cl)cc1N(C)C(=O)C1CCCN(c2ncnc3onc(-c4ccc(F)cc4)c23)C1 (configuration not stated) | -73.3% (active) |
| COc1ccc(CCC(=O)N2CCN(S(=O)(=O)c3ccc(OC)cc3)CC2)cc1 | -31.5% (inactive) |
| Cc1ccccc1-c1cc(C(=O)NCc2cccs2)n(CC2CC(c3cccnc3)=NO2)n1 (configuration not stated) | -10.2% (inactive) |
| OCc1cnc(SCc2ccc(F)cc2)n1Cc1ccc(F)cc1 | -26.3% (inactive) |
| CCCCOC(=O)CSc1ncnc2sc3c(c12)CCC(C)C3 (configuration not stated) | -8.12% (inactive) |
| CC(C)(C)C(=O)c1c(N)[nH]c(C(=O)c2ccccc2)c1-c1ccc(F)cc1 | -5.27% (inactive) |

| Compound | activity change, negative = inhibition |
| --- | --- |
| O=[N+]([O-])/C=C/c1ccc2c(ccn2Cc2ccccc2)c1 | -98% (active) |
| CN(CCc1ccccc1)c1ccc([N+](=O)[O-])cn1 | 12.9% (inactive) |
| Cc1ccc(-c2nnc(SCC(=O)NCc3ccccc3)nc2-c2ccc(C)cc2)cc1 | -16.5% (inactive) |
| O=c1[nH]c(=O)n(CCc2ccc(F)cc2)c(O)c1/C=N/N1CCCCC1 | -4.21% (inactive) |
| CCn1cc2nc(SCc3cccc(F)c3)n(CCc3ccccc3)c(=O)c2n1 | -35.3% (inactive) |
| CCCN(CC(=O)Nc1ccccc1C)C(=O)c1ccc2[nH]c3c(c2c1)CC(C)CC3 (configuration not stated) | -61.3% (active) |
| COc1ccc(Cl)cc1N(C)C(=O)c1cc2c(=O)oc3ccc(C)cc3c2s1 | -13.9% (inactive) |
| CC(=O)Nc1ccc(NC(=O)CCN2C(=O)C3CC=CCC3C2=O)cc1 (configuration not stated) | 19.5% (inactive) |
| O=C(c1cccc(-n2cccc2)c1)N1CCN(S(=O)(=O)c2ccc(F)cc2)CC1 | -6.27% (inactive) |
| O=C(OCc1ccccc1)c1ccc(O)cc1 | 17.9% (inactive) |
| Cc1ccc(S(=O)(=O)N(CC(=O)Nc2ccc(Cl)cc2Cl)c2ccccc2C)cc1 | -21.6% (inactive) |
| Nc1ncnc2c1ncn2C1OC(CO)CC1O (configuration not stated) | 8.48% (inactive) |
| CSCCC(NC(=O)c1ccco1)C(=O)Nc1cc(C)ccn1 (configuration not stated) | 47.1% (inactive) |
| O=C(c1ccccc1)N1CC(=O)N2[C@@H](CO)[C@@H](c3ccc(Br)cc3)[C@@H]2C1 | 14.7% (inactive) |
| CCC(Sc1nc2n[nH]c(C)c2c(=N)n1-c1ccccc1Cl)C(=O)N(CC)CC (configuration not stated) | 10.8% (inactive) |
| COc1ccc(C(=O)NN2C(=O)C3C(c4ccccc4)C=CC(c4ccccc4)C3C2=O)cc1 (configuration not stated) | -63% (active) |
| COc1ccc(C)cc1NC(=O)CSc1nnc2ccc(-c3ccccn3)nn12 | -16.1% (inactive) |
| Cc1ccc2c(=O)c(C(=O)c3cccc(Cl)c3)cn(CC(=O)NCc3ccccc3)c2n1 | -12.2% (inactive) |
| Cc1ccc(N2CC(C(=O)Nc3ccc(N(C)C)cc3)CC2=O)cc1Cl (configuration not stated) | 1.89% (inactive) |
| CCc1ccc2oc(-c3ccc(C)c(NC(=O)/C=C/c4ccco4)c3)nc2c1 | 34.4% (inactive) |
| Cc1ccc2cccc([N+](=O)[O-])c2n1 | 19.3% (inactive) |
| Cc1cccc(N2CCN(c3ccc(C(=O)O)cc3NC(=O)c3ccccc3F)CC2C)c1 (configuration not stated) | -4.85% (inactive) |

| Compound | activity change, negative = inhibition |
| --- | --- |
| CN(C(=O)COC(=O)Cn1cnc2c1c(=O)n(C)c(=O)n2C)C1(C#N)CCCCC1 | 40.8% (inactive) |
| Cc1ccc(Cn2c(=O)n(Cc3nc(-c4ccccc4)no3)c(=O)c3cc4c(cc32)OCO4)cc1 | -3.37% (inactive) |
| Cc1ccc(CNC(=O)Nc2nnc([C@H]3C[C@H](O)[C@@H](CO)O3)s2)cc1 | -100% (active) |
| CN(C(=O)c1c(Cl)cnn1C)C12CC3CC(CC(C3)C1)C2 | -18.8% (inactive) |
| Cc1ccc(Cl)cc1NC(=O)CSc1nccn1C | -11.3% (inactive) |
| COc1cccc(NC(=O)N(Cc2cn(C)c3ccccc23)C2CCCCCC2)c1 | -105% (active) |
| O=C(C1CCCN(S(=O)(=O)c2cccc3nonc23)C1)N1CCN(c2ccccc2F)CC1 (configuration not stated) | 6.66% (inactive) |
| Cc1cccc(NC(=O)CSc2ncc(-c3ccccc3)[nH]2)c1C | 45.4% (inactive) |
| CCOC(=O)c1c(NC(=O)CSc2nnc(CNc3ccc(C)cc3C)o2)sc(C)c1C | 3.08% (inactive) |
| C/C(=C/c1ccccc1)C(=O)N1CCN(c2ccccc2)CC1 | -16.3% (inactive) |
| Cn1ncc2c(Nc3cccc4ccccc34)ncnc21 | 87.3% (inactive) |
| O=C(O)c1cc(S(=O)(=O)N(Cc2ccccc2)c2ccccc2)ccc1Cl | -27.4% (inactive) |
| Cc1ccc(C(=O)N/C(=C\c2cn(S(=O)(=O)N(C)C)c3ccccc23)C(=O)N2CCCC2)cc1 | -95.9% (active) |
| O=C(CN1CCN(S(=O)(=O)/C=C/c2ccccc2)CC1)NC(=O)NCc1ccco1 | 61.6% (inactive) |
| CC(C)c1ccc(O)c(CN2CCN(c3ccccc3)CC2)c1 | 12.7% (inactive) |
| CC(=O)c1ccc(NC(=O)CCNS(=O)(=O)c2cc(Br)cnc2N)cc1 | 31.8% (inactive) |
| C[C@@H](NC(=O)OC(C)(C)C)c1nnc(S(=O)(=O)Cc2ccccc2)o1 | -105% (active) |
| CCCCNC(=O)c1cc(-c2ccc(Cl)c(Cl)c2)on1 | 27.6% (inactive) |
| COc1ccc(CCNC(=O)CSCc2ccc(Br)cc2)cc1OC | -9.05% (inactive) |
| COCCNC(=O)c1ccc2c(c1)ncn2-c1ccc(C)c(Cl)c1 | 52.5% (inactive) |
| COc1ccc(CCNC(=O)COC(=O)Cc2cc(OC)c(OC)c(OC)c2)cc1 | -11.8% (inactive) |
| CCN(CC)c1ccc(NC(=O)CN2CCN(CC(=O)Nc3ccc(Cl)cc3)CC2)cc1 | 18% (inactive) |

| Compound | activity change, negative = inhibition |
| --- | --- |
| CC(C)S(=O)(=O)c1oc(-c2ccc(F)cc2)nc1S(=O)(=O)c1ccc(F)cc1 | -98.8% (active) |
| Cc1ccc(-c2ccc(CCC(=O)O)n2-c2ccc(C(N)=O)cc2)cc1 | 15% (inactive) |
| CC(=O)c1ccc(S(=O)(=O)N2CCC(Oc3ccc(-n4cnnn4)cc3)CC2)cc1 | -16.1% (inactive) and 9.96% (inactive) |
| Cc1cc(C)cc(NS(=O)(=O)c2ccc(-c3cc(C)no3)s2)c1 | 0% (inactive) |
| C#Cc1ccc(NC(=O)C2(C)CCN2C(=O)Cc2ccc(-c3ccccc3)cc2)cc1 (configuration not stated) | -83.5% (active) |
| Nc1ncnc(Nc2cccc(Cl)c2Cl)n1 | 8.97% (inactive) |
| COc1ccc(NC(=O)CN2CCCN(Cc3ccccc3)S2(=O)=O)cc1 | 0% (inactive) |
| Cn1nnc2c(N3CCN(c4ccccc4)CC3)ncnc21 | -1.12% (inactive) |
| Cc1ccc2nc(CNC(=O)c3ccccc3)[nH]c2c1 | 61% (inactive) |
| c1cncc(CNC2=NCCC2)c1 | 46.1% (inactive) |
| Cc1cccn2c(=O)c(C(=O)NC(C)c3ccccc3)cnc12 (configuration not stated) | -18.5% (inactive) |
| Cc1[nH]c(C)c(S(=O)(=O)N2CCN(c3cccc(C(F)(F)F)c3)CC2)c1C(=O)N1CCCCC1 | -80.2% (active) |
| CN(CC(=O)Nc1ccccc1Cl)C(=O)COc1cccc2c1OC(C)(C)C2 | -11.1% (inactive) |
| O=C(CCc1nc2sc3c(c2c(=O)[nH]1)CCCC3)NCC(=O)Nc1ccccc1Br | -4.74% (inactive) |
| CCOC(=O)c1[nH]c(C)c(CCC(=O)NCc2ccccc2C)c1C | -16.4% (inactive) |
| Cc1ccccc1NC(=O)CN1C(=O)C(C)(C)c2ccccc21 | -4.1% (inactive) |
| COc1cccc(Nc2nc3ccccc3c3nncn23)c1 | 15% (inactive) |
| O=C(c1ccc2c(c1)N(Cc1ccccc1)C(=O)c1ccccc1S2(=O)=O)N1CCCC1 | -21.3% (inactive) |
| O=C(Cn1nc(C(F)(F)F)c2c1CCC2)NCc1ccc(F)cc1 | -0.659% (inactive) |
| CN(c1ccc2nc3ccccc3c(=O)n2n1)C1CCCCC1 | -90% (active) |
| CCOc1cccc(C(=O)Nc2nnc(S(=O)(=O)N(C)c3ccc(C)cc3)s2)c1 | -25.8% (inactive) |
